Results filed as inconclusive are left out. Active and inactive are the calls of the source. Calls come from the whole dose curve; as a rule, active = well fitted curve in the direction sought with a large enough effect; inconclusive = small, poorly fitted or top-dose-only effect, or another doubt; inactive = no such curve, though single readings can be large; an effect the other way counts as inactive or inconclusive.
What was measured:
NIH3T3 = assay: qHTS assay to identify novel small-molecules to repurpose for Merkel cell carcinoma treatment (AID 1296009); conditions: MCC and control cell lines, CellTiter-Glo viability, 72 h; at 44.8 µM (top of the series) unless noted; note: nearly all actives have a fitted effect of over 60% in size
Outline: (§1)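 Luminescence from CellTiter-Glo, read 10 min after addition at room temperature, reported viability following a 72 hr, 37 degree celsius treatment with NPC or MIPE compounds in titration; values normalized to plate controls.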

C33A = assay: Primary qHTS to identify gynecologic anti-cancer compounds using libraries of approved drugs and bioactive compounds (AID 1345084); conditions: Gynecologic cancer cell panel viability, ATPlite luminescence, 48 h; series mostly up to 57.5 µM; note: nearly all actives have a fitted effect of over 55% in size
Outline: (§2)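 Five-point cytotoxicity, 48 h drug exposure at 37 C, 5% CO2, on cells seeded 16 h beforehand. ATP content read by ATPlite luminescence.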

CAOV3 = assay: as above; conditions: Gynecologic cancer cell panel viability, ATPlite luminescence, 48 h; series mostly up to 57.5 µM
Outline: as §2

CASKI = assay: as above; conditions: Gynecologic cancer cell panel viability, ATPlite luminescence, 48 h; series mostly up to 57.5 µM
Outline: as §2

Es-2 = assay: as above; conditions: Gynecologic cancer cell panel viability, ATPlite luminescence, 48 h; series mostly up to 57.5 µM
Outline: as §2

HeLa = assay: as above; conditions: Gynecologic cancer cell panel viability, ATPlite luminescence, 48 h; series mostly up to 57.5 µM
Outline: as §2

Hek293T = assay: as above; conditions: Gynecologic cancer cell panel viability, ATPlite luminescence, 48 h, control line for the selectivity index; series mostly up to 57.5 µM
Outline: as §2

MKL-2 = assay: qHTS assay to identify novel small-molecules to repurpose for Merkel cell carcinoma treatment (AID 1296009); conditions: MCC and control cell lines, CellTiter-Glo viability, 72 h; series mostly up to 46 µM; note: nearly all actives have a fitted effect of over 60% in size
Outline: as §1

UISO = assay: as above; conditions: MCC and control cell lines, CellTiter-Glo viability, 72 h; series mostly up to 46 µM
Outline: as §1

WaGa = assay: as above; conditions: MCC and control cell lines, CellTiter-Glo viability, 72 h; series mostly up to 46 µM
Outline: as §1
% is set by controls: 0 for no effect and ±100 for the full control effect.

C[C@H](C(=O)NC1CCCC1)N(C(=O)Cn1nnc(-c2ccc3c(c2)OCO3)n1)C1CCCCC1
inactive: outcome (NIH3T3) | Potency (C33A) | Potency (CAOV3) | Potency (CASKI) | Potency (Es-2) | Potency (HeLa) | Potency (Hek293T)

COC(=O)CC(O)CC(O)/C=C/c1c(C)ccc2c1C(O)CC(C)C2 (stereo unspecified)
inactive: outcome (NIH3T3) | Potency (C33A) | Potency (CAOV3) | Potency (CASKI) | Potency (Es-2) | Potency (HeLa) | Potency (Hek293T)

CCOCCOC(=O)/C=C/c1ccc(OC)cc1
inactive: Potency (MKL-2) | Potency (UISO) | Potency (WaGa) | Potency (C33A) | Potency (CAOV3) | Potency (CASKI) | Potency (Es-2) | Potency (HeLa) | Potency (Hek293T)

CC(NC(=O)C(O)C(C)C)C(=O)NC1C(=O)N(C)CCc2ccccc21 (stereo unspecified)
inactive: outcome (NIH3T3) | Potency (C33A) | Potency (CAOV3) | Potency (CASKI) | Potency (Es-2) | Potency (HeLa) | Potency (Hek293T)

Nc1nc2c(ncn2[C@@H]2O[C@H](CO)[C@@H](O)[C@H]2O)c(=O)[nH]1
inactive: outcome (NIH3T3) | Potency (C33A) | Potency (CAOV3) | Potency (CASKI) | Potency (Es-2) | Potency (HeLa) | Potency (Hek293T)

CC1=CC(=O)[C@]2(O[C@@H]3O[C@@H](C)[C@H](O)[C@@H](O)[C@H]3OC(=O)/C=C/c3ccccc3)C=CO[C@@H](O[C@@H]3O[C@H](CO)[C@@H](O)[C@H](O)[C@H]3O)[C@H]12
inactive: outcome (NIH3T3) inactive [at 17.4 µM] | Potency (C33A) | Potency (CAOV3) | Potency (CASKI) | Potency (Es-2) | Potency (HeLa) | Potency (Hek293T)

O=C(O)c1ccccc1NC(=O)N1CCC(c2ccccc2C(F)(F)F)CC1
inactive: outcome (NIH3T3) | Potency (C33A) | Potency (CAOV3) | Potency (CASKI) | Potency (Es-2) | Potency (HeLa) | Potency (Hek293T)

CCCCCCOc1cc2c(cc1N(C)c1ncc(C(=O)O)cn1)C(C)(C)CCC2(C)C
inactive: outcome (NIH3T3) | Potency (C33A) | Potency (CAOV3) | Potency (CASKI) | Potency (Es-2) | Potency (HeLa) | Potency (Hek293T)

CC(=O)O[C@@H]1[C@H](O)[C@@H](O[C@@H]2O[C@@H](C)[C@H](O[C@@H]3OC[C@@H](O)[C@H](O[C@@H]4OC[C@@H](O)[C@H](O)[C@H]4O)[C@H]3O)[C@@H](O[C@@H]3O[C@H](CO)[C@@H](O)[C@H](O)[C@H]3O)[C@H]2O)[C@H](OC(=O)[C@]23CCC(C)(C)C[C@H]2C2=CCC4[C@@]5(C)CC[C@H](O[C@@H]6O[C@H](C(=O)O)[C@@H](O)[C@H](O[C@@H]7OC[C@@H](O)[C@H](O)[C@H]7O)[C@H]6O[C@@H]6O[C@H](CO)[C@H](O)[C@H](O)[C@H]6O)[C@@](C)(C=O)C5CC[C@@]4(C)[C@]2(C)CC3)O[C@@H]1C (stereo partly specified)
inactive: outcome (NIH3T3) inactive [at 4.96 µM] | activity change, negative = cytotoxicity (C33A) 0.359% [at 6.55 µM] | activity change, negative = cytotoxicity (CAOV3) 19.4% [at 6.55 µM] | activity change, negative = cytotoxicity (CASKI) -13.6% [at 6.55 µM] | activity change, negative = cytotoxicity (Es-2) -2.98% [at 6.55 µM] | activity change, negative = cytotoxicity (HeLa) 2.25% [at 6.55 µM] | activity change, negative = cytotoxicity (Hek293T) -2.1% [at 6.55 µM]

CCC(C)/C=C(C)/C=C/c1cc2c(cn1)C(=O)C(C)(OC(C)=O)C(O)=C2Cl (stereo unspecified)
inactive: outcome (NIH3T3) | Potency (C33A) | Potency (CAOV3) | Potency (CASKI) | Potency (Es-2) | Potency (HeLa) | Potency (Hek293T)

COC(=O)C12CCC(C)C(C)C1C1=CCC3C4(C)CCC(OC(C)=O)C(C)(C)C4CCC3(C)C1(C)CC2 (stereo unspecified)
inactive: outcome (NIH3T3) inactive [at 17.4 µM] | Potency (C33A) | Potency (CAOV3) | Potency (CASKI) | Potency (Es-2) | Potency (HeLa) | Potency (Hek293T)

O=C(O)c1ccccc1NCCc1ccccc1
inactive: Potency (MKL-2) | Potency (UISO) | Potency (WaGa) | Potency (C33A) | Potency (CAOV3) | Potency (CASKI) | Potency (Es-2) | Potency (HeLa) | Potency (Hek293T)

OC[C@H]1O[C@@H](Oc2cc(O)c3c(c2)O[C@@H](c2ccc(O)cc2)[C@H](O)C3)[C@H](O)[C@@H](O)[C@@H]1O
inactive: outcome (NIH3T3) inactive [at 17.4 µM] | Potency (C33A) | Potency (CAOV3) | Potency (CASKI) | Potency (Es-2) | Potency (HeLa) | Potency (Hek293T)

C[C@@H]1O[C@@H](O[C@H]2[C@H](OC(=O)[C@]34CCC(C)(C)C[C@H]3C3=CCC5[C@@]6(C)C[C@H](O)[C@H](O[C@@H]7O[C@H](CO)[C@@H](O)[C@H](O)[C@H]7O)[C@@](C)(CO)C6[C@H](O)C[C@@]5(C)[C@]3(C)CC4)OC[C@H](O)[C@@H]2O)[C@H](O)[C@H](O)[C@H]1O[C@@H]1OC[C@@H](O)[C@H](O[C@@H]2OC[C@](O)(CO)[C@H]2O)[C@H]1O (stereo partly specified)
inactive: outcome (NIH3T3) inactive [at 9.27 µM] | activity change, negative = cytotoxicity (C33A) 7.14% [at 6.55 µM] | activity change, negative = cytotoxicity (CAOV3) 10.8% [at 6.55 µM] | activity change, negative = cytotoxicity (CASKI) 15.5% [at 6.55 µM] | activity change, negative = cytotoxicity (Es-2) 6.38% [at 6.55 µM] | activity change, negative = cytotoxicity (HeLa) 4.34% [at 6.55 µM] | activity change, negative = cytotoxicity (Hek293T) 3.42% [at 6.55 µM]

CCN(Cc1cccnc1)C(=O)CN(c1ccc(OC)nc1)S(=O)(=O)c1ccccc1C
inactive: outcome (NIH3T3) | Potency (C33A) | Potency (CAOV3) | Potency (CASKI) | Potency (Es-2) | Potency (HeLa) | Potency (Hek293T)

CC(O)/C=C/C1OC(=O)CC1Nc1ccc(C(=O)O)cc1 (stereo unspecified)
inactive: outcome (NIH3T3) | Potency (C33A) | Potency (CAOV3) | Potency (CASKI) | Potency (Es-2) | Potency (HeLa) | Potency (Hek293T)
